Jurkat NFkB inh: lowers PMA/ionomycin-induced NF-kB signal in Jurkat cells | PMA/ionomycin-induced NF-kB luciferase reporter, luminescence | inhibition, % at 4 µM | 0.53% of 330,000 active | AID 435003; in the data active = inhibition above about 50%
697 NFkB inh: inhibitors of the PMA/ionomycin-induced NF-kB reporter in 697 B cells | 697 B-cell NF-kB luciferase reporter, 16 h | inhibition, % at 4 µM | 0.33% of 330,000 active | AID 435022; in the data active = inhibition above about 35%
Shn3 inh set2: inhibitors of Schnurri-3 3'UTR reporter in osteoblasts | Clone20 osteoblast Shn3 3'UTR firefly luciferase, 24 h | inhibition, % at 12.5 µM | 0.52% of 360,000 active | AID 588674;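 active = mean inhibition of at least 75% with every replicate also reaching 75%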;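 note: 0% = median of neutral control wells and 100% = pilot-screen positive control compound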
TAG inh: reduces triacylglycerol accumulation in H9c2 cells; Nile Red lipid (TAG) fluorescence; cells loaded with 200 µM oleic acid; inhibition, % at 12.5 µM; 0.66% of 230,000 active; AID 651582;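 active = pattern-corrected inhibition of lipid staining of at least 50% with the nuclear-stain viability signal not falling by more than 50%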;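 note: 0% = DMSO wells and 100% = triacsin C control wells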
aSyn UTR inh: 5' untranslated region of α-synuclein, MLPCN primary screen. AID 1813. 0.82% of 300,000 active. inhibition, % (tested at 7.5 µM). alpha-synuclein 5'UTR reporter, inhibitor activity; in the data active = inhibition above about 60%;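 note: H4 neuroglioblastoma cells stably carrying SNCA 5'UTR luciferase fusion; 0% = DMSO wells and 100% = positive control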
Gli-Sufu block: blocks Gli-Sufu signaling in a luciferase reporter; inhibition, % at 5 µM; 0.74% of 340,000 active; Sufu-KO-LIGHT fibroblasts, Gli luciferase reporter luminescence;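 active = inhibition above about 55%, limit read from the data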;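 note: 0% = DMSO-treated cells and 100% = wells with medium but no cells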
Gli antag conf: confirmation of Gli-SUFU pathway antagonists. 40% of 2,500 active. AID 602428. inhibition, % at 5 µM. shares compounds with Gli-Sufu block. Sufu-KO-LIGHT cells, Gli luciferase reporter, luminescence;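 active = mean inhibition at 5 µM reaching about 45%, limit read from the data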;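 note: plate controls were DMSO-treated cells for no effect and wells lacking cells for full effect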
SufuKO cytotox: cytotoxicity counter-screen for Gli-SUFU antagonists; Sufu-KO-LIGHT cells cytotoxicity, ATP luminescence; AID 651994; shares compounds with Gli-Sufu block; cytotoxicity, % at 5 µM; 32% of 2,500 active;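 active = mean cytotoxicity at 5 µM above about 25%, limit read from the data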;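 note: cells exposed to compound overnight for roughly 16 to 18 hours; plate controls were DMSO wells with cells for no effect and medium without cells for full effect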
Wnt3a counter: Wnt3a reporter inhibition counter-screen. shares compounds with Gli-Sufu block. inhibition, % at 6.25 µM. 20% of 2,500 active. AID 651995. Wnt-LIGHT cells, Wnt3a-driven luciferase reporter, luminescence;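 active = mean inhibition above about 25%, limit read from the data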
Active calls of the source: *; · = no result shown. Most compounds without a hit are left out; they make up all but 2.3% or so of the library.

SMILES | Jurkat NFkB inh | 697 NFkB inh | Shn3 inh set2 | TAG inh | aSyn UTR inh | Gli-Sufu block | Gli antag conf | SufuKO cytotox | Wnt3a counter
CCOc1ccc(OCC)c(S(=O)(=O)NCCOC23CC4CC(CC(C4)C2)C3)c1 | 5 | -22 | 71 | · | 9 | 52 | 23 | 31* | 8
Cc1cccc(NC(=O)NCC(c2cccnc2)N2CCOCC2)c1 (stereo not drawn) | 8 | -12 | -2 | 3 | -8 | -24 | · | · | ·
Nc1cccc(-c2nc3ccccc3s2)c1 | -102 | -128 | -28 | 15 | -67 | -102 | · | · | ·
COc1ccc(CCNC(=S)NC(=O)c2ccccc2)cc1OC | 3 | -19 | -32 | · | 15 | 6 | · | · | ·
COc1ccc(C(=O)CSc2nc(-c3ccccn3)nc(C)c2Cl)cc1 | 9 | 1 | · | -19 | -40 | -1 | · | · | ·
O=C(Nc1cccc(Cl)c1)c1ccc(F)c(S(=O)(=O)NCc2ccc3c(c2)OCO3)c1 | 5 | 0 | 23 | -6 | -13 | 89* | 12 | -1 | -11
CCc1ccc(CNC(=O)CCCC(=O)n2nc(C)c3ccccc32)cc1 | -2 | -18 | -11 | · | -3 | 57* | 17 | 23 | 4
COC(=O)[C@@]12CCCCN1[C@H](c1ccc(-c3ccc(F)cc3)c(OC)c1)[C@H]1C(=O)N(C)C(=O)[C@H]12 | -5 | -11 | -8 | -14 | · | -8 | · | · | ·
O=C(C[C@H]1C/C=C\C[C@H](NC(=O)OCC2c3ccccc3-c3ccccc32)C(=O)O[C@H](c2ccccc2)CNC1=O)N[C@H](CO)Cc1ccccc1 | -13 | -9 | 42 | 32 | · | 63* | 54* | 34* | -12
O=S(=O)(Nc1nc2ccccc2nc1Nc1ccc2c(c1)OCO2)c1ccc(F)cc1 | -6 | -29 | 24 | · | -15 | 58* | 58* | 16 | 51*
CC(C)CC(=O)NC(NCC1CCCO1)C(Cl)(Cl)Cl (stereo not drawn) | -17 | 10 | 5 | 12 | -19 | 88* | 8 | 9 | -10
CCc1ccccc1NC(=O)CN(c1cccc(OC)c1)S(C)(=O)=O | -7 | -21 | 0 | 35 | 2 | 92* | 13 | 6 | -11
COC(=O)c1ccc(N/C=C\C(=O)c2ccc3c(c2)OCO3)cc1 | -40 | -45 | -40 | 1 | -133 | -24 | · | · | ·
COCCN(C(=O)CSc1nnc(-c2ccccc2F)n1N)c1c(N)n(Cc2ccccc2)c(=O)[nH]c1=O | 0 | -2 | -4 | · | -16 | 54 | 13 | 22 | -14
CCC(CC)C(=O)N(C)c1c(C)nc2c(OCc3ccc(C#N)cc3)cccn12 | · | · | 5 | -17 | · | · | · | · | ·
CCC1CCCCN1CCCNC(=O)Cn1c(=O)c2cccn2c2cccnc21 (stereo not drawn) | -16 | -59 | 6 | · | 0 | 69* | 24 | 2 | 15
COc1ccc(C2CC(C(F)(F)F)n3nc(C(=O)NCc4c(C)nn(C)c4C)c(Cl)c3N2)cc1 (stereo not drawn) | 14 | -44 | 70 | · | -13 | 61* | 50* | 42* | -1
COc1ccc(Oc2ccc3c(C(F)(F)F)cc(C(F)(F)F)nc3n2)cc1 | -6 | -1 | 5 | · | 39 | -23 | · | · | ·
Cc1cc(C(=O)N2CCC2(C)C(=O)O)nn1C(C)(C)C (stereo not drawn) | · | · | 2 | -2 | · | · | · | · | ·
N#Cc1c(C(F)(F)F)cc(-c2ccccc2)nc1SCC(=O)Nc1sc2c(c1C#N)CCC2 | 8 | -11 | 0 | 13 | 18 | 68* | 76* | 10 | 54*
Cc1[nH]c2ccccc2c1C(=O)CSc1nc2cc(S(=O)(=O)N3CCCCC3)ccc2o1 | 18 | -20 | 51 | 33 | -23 | 55* | 42 | 13 | 23
CCOC(=O)c1c(NC(=O)COc2cccc3c2CCN(C)C3=O)sc2c1CCC2 | 10 | -39 | 85 | · | -11 | 58* | 43 | 8 | 15
CCCCOc1ccc(C)cc1CN(CCO)CCO | -8 | 7 | 0 | · | -4 | 4 | · | · | ·
CSC(=S)N/N=C(\C)c1ccccc1 | 9 | -11 | -9 | · | -25 | 72* | 34 | 18 | -5
COc1ccc(CC(=O)NCC2CCCN(Cc3ccc(F)cc3F)C2)cc1 (stereo not drawn) | 9 | 15 | 9 | 8 | 17 | 11 | · | · | ·
SMILES | Jurkat NFkB inh | 697 NFkB inh | Shn3 inh set2 | TAG inh | aSyn UTR inh | Gli-Sufu block | Gli antag conf | SufuKO cytotox | Wnt3a counter
S=C(Nc1ccccc1)N1CCC(Cc2ccccc2)CC1 | 20 | -6 | 0 | · | -10 | 53 | 66* | 27* | 22
O=C(NC(=S)Nc1ccc2[nH]c(=O)[nH]c2c1)c1ccccc1[N+](=O)[O-] | 2 | -9 | 8 | 12 | 14 | -8 | · | · | ·
O=C(Nc1ccccc1Cl)C1CCCN(S(=O)(=O)c2cccc3cccnc23)C1 (stereo not drawn) | 4 | 12 | 6 | · | -1 | 76* | 29 | 9 | 3
CCOC(=O)C1CCN(C(=O)CCC2CCCC2)CC1 | -11 | 2 | -9 | -18 | -3 | 3 | · | · | ·
O=C(Cn1ccc([N+](=O)[O-])n1)c1ccccc1 | -17 | -14 | -4 | -2 | -4 | 51 | 8 | 21 | -5
COc1ccccc1-c1nc(SCC(=O)N2CCC(C(N)=O)CC2)n[nH]1 | -9 | -10 | -8 | -8 | · | 4 | · | · | ·
COc1ccc(/C=N\N2CCN(Cc3ccccc3Cl)CC2)cc1 | -3 | 3 | 11 | -7 | 3 | 50 | 12 | 16 | -27
COc1ccccc1CNC(=O)[C@H](C)N1C(=O)N2CCc3c([nH]c4ccccc34)[C@@]2(C)C1=O | 11 | 2 | 50 | · | 13 | 66* | 34 | 5 | 2
CCNC(=S)NNC(=O)c1cc(-c2ccc(OCC)cc2)nc2ccccc12 | -71 | -180 | 8 | · | 56 | -85 | · | · | ·
COc1ccc([C@H]2CC(=O)C=C(c3ccc4ncccc4c3)C2)cc1 | 48 | -65 | -15 | -9 | · | -13 | · | · | ·
O=C(CN1CCCCCC1)Nc1cc(C(F)(F)F)ccc1Cl | -12 | 11 | -6 | -11 | -7 | 1 | · | · | ·
O=c1cc(CSc2nnc(Nc3ccccc3)s2)nc2sccn12 | -9 | -5 | 5 | · | · | 55 | 19 | 18 | -9
Cc1c(C(=O)O)sc2nc(C)n(C)c(=O)c12 | -12 | -5 | -2 | · | 15 | 96* | 27 | 21 | 17
O=C(CSc1ncccc1-c1nc2ccccc2[nH]1)NCc1ccco1 | -8 | 8 | -6 | · | -61 | 58* | 28 | 27* | 6
CN(C)S(=O)(=O)c1cccc(C(=O)OCC(=O)Nc2sccc2C#N)c1 | -2 | -4 | 8 | 1 | -17 | 99* | 17 | 5 | -65
